Growth data for 40 compounds are collected here from PubChem BioAssay (NCI).

Molecules are shown by their SMILES. Several values for one entry are separate records, joined by “and”; a condition that tells them apart may be missing. Equal values may be shown once. This is part of a sample that, as a whole, favours compounds with a hit. Of some 83,000 tested, about 20% had one in any assay.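 A percent growth of 40 corresponds to 60% growth inhibition; 0 means no net growth; -100 means all cells died. Active threshold: below 10.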 Activity calls are given as the source filed them.

The assay deals with MDA-MB-468 breast. In words: NCI-60 one-dose screen, 48 h (100 = growth as untreated, 0 = no growth, -100 = all killed). As to conditions: 10 µM unless noted.
In the case of `C[n+]1cccc(CC(=O)NO)c1`, the growth was 88.3% (inactive).

Regarding `CCCC(=O)NC(c1cccnc1)c1ccc2c(C)ccnc2c1O` (stereo not given), the growth was -2% (active). With `CN1C(=O)N(c2ccccc2)C2N=C(N/N=C/c3ccccc3)SC21` (stereo not given) the figure was -11.5% (active); with `CCO/C=N/C1=C(C#N)C(c2ccc(OC)cc2)c2sc3c(F)cccc3c2O1` (stereo not given), 17.7% (inactive); with `CCN(CC)c1ccc(/C=C/C=C2\NC(=O)NC2=O)cc1`, -5.35% (active).

In the case of `O=C(O)c1ccccc1.[Ag]`, the growth is 90.4% (inactive). Turning to `COc1ccc(C(=O)/C=C/c2ccc(C)cc2)cc1OC`, the growth is 47.6% (inactive). With `CCN(CC)CCNc1ccc(C)c2sc3ccccc3c(=O)c12` (tested in a mixture with another compound) the figure was 11.8% (inactive) and 16.9% (inactive); with `COc1ccc(OC)c(C(=O)Nc2cccc(-c3cc(=O)c4ccccc4o3)c2)c1`, 92.9% (inactive); with `O=C1NC(=C(Cl)Cl)/C(=N/S(=O)(=O)NCCc2c[nH]c3ccccc23)N1`, -3.27% (active). For `CCOC(=O)c1nc(Nc2cc(C)[nH]n2)c2ccccc2n1`, the growth was 54.9% (inactive). As for `O=C(NCCO)C(F)(F)F`, the growth was 116% (inactive). With `Nc1c(C(=O)c2ccccc2)sc2nc(-c3cccs3)ccc12` the figure was 3.08% (active).

Turning to `O=c1oc2ccccc2c(Cl)c1Cl`, the growth was 4.65% (active). With `CC[C@@H](c1ccc(O)c(O)c1)[C@@H](CC)c1ccc(O)c(O)c1` the figure was 53.1% (inactive); with `O=C1CSC(=S)N1Cc1cccnc1`, 47.6% (inactive); with `N#Cc1c(-c2ccc(Cl)cc2)nc(NCCO)[nH]c1=O`, 119% (inactive). In the case of `COc1cc(OC)cc(C(=O)Nc2sc3c(c2C(N)=O)CCC(=O)C3)c1` it was 37.1% (inactive); in that of `O=C1/C(=C\c2cccc(OCCCCCOc3ccc(Cl)cc3)c2)N=C2SCCCN12`, 9.3% (active).

As for `Nc1c(C(=O)Nc2ccccn2)sc2nc3c(cc12)CCCC3`, the growth is 43.8% (inactive). Regarding `CN1CCN(CCNc2nc(-c3cccc(NS(=O)(=O)c4cccc5c(N(C)C)cccc45)c3)cs2)CC1`, the growth is 42.9% (inactive). For the compound `COc1cccc(-c2nc3sccn3c2-c2ccnc(NCCNS(=O)(=O)c3cccc(Cl)c3)c2)c1`, the growth is 42.4% (inactive). As for `O=C1c2cccc3cccc(c23)C(=O)N1CCCCCCCCCCN1C(=O)c2cccc3cccc(c23)C1=O`, the growth was 112% (inactive).

Consider `N#Cc1c(-c2ccc(Cl)cc2)nc(NN=Cc2cccc(Cl)c2)nc1N1CCOCC1`, for which the growth was 85.1% (inactive). `C#C[C@]1(O)CC[C@H]2[C@@H]3CC=C4c5sc(-c6cccc(F)c6)nc5CC[C@]4(C)[C@H]3CC[C@@]21C`: the growth was 71.1% (inactive). `COc1ccc(C(=O)n2cc(C=O)c3ccccc32)cc1`: the growth was 105% (inactive). Take `CC(C)(C)[Si](C)(C)OC1[C@@H](O[Si](C)(C)C(C)(C)C)[C@@H](CNC(=O)NC(=O)C(F)(F)F)O[C@H]1n1cnc2c(NC(=O)Nc3ccccc3)ncnc21` (stereo not given in full): the growth was 102% (inactive). In the case of `COc1ccc(C2CC(c3cccc(Nc4ccncc4)c3)=NN2c2ccccc2)cc1` (stereo not given) it was 15.7% (inactive); in that of `Cc1ccc(C)c(CN(C)C)c1O`, 97.7% (inactive); in that of `O=S(=O)(NCCNc1nccc(-c2c(-c3cccc(O)c3)nc3occn23)n1)c1ccc(Br)cc1`, 26.6% (inactive). As to `Cc1cc(Nc2ccc(C(=O)N3CCCC3)cc2)nc(NCCCNc2ccnc3cc(Cl)ccc23)n1`, the growth is 40% (inactive). Take `NC(CC(=O)O)C(=O)OCc1ccccc1` (stereo not given): the growth was 89.4% (inactive). Regarding `Cc1cc2cccnc2c2ncccc12`, the growth was -20.5% (active). `CCOC(=O)c1sc2ncnc(Nc3ccc4c(cnn4C(=O)Nc4ccccc4)c3)c2c1C`: the growth was 78.1% (inactive). For `Cc1[nH]c(C(=O)Nc2ccccc2OCc2cccc(C(=O)NCCN)c2)cc1Cl`, the growth was 34.3% (inactive).

For `Nc1nc(N)c2cc(S(=O)(=O)c3cccc(C(F)(F)F)c3)ccc2n1`, the growth is 38.9% (inactive). As to `O=[n+]1ccn([O-])c2ccccc21`, the growth was 86.9% (inactive).

Consider `O=C1Nc2ccccc2/C1=C/c1cn(CC(O)Cn2cc(/C=C3\C(=O)Nc4ccccc43)c3ccccc32)c2ccccc12` (stereo not given), for which the growth was -84.8% (active). With `Cc1cccc2sc(/N=C(\N)C(Br)Br)nc12` the figure was -33.6% (active).

With `COc1ccc2c(c1)oc1c(C)c3c(c(C)c12)C(=O)N(Nc1ccccc1)C3=O`, the growth was 115% (inactive).
